Data as given in PubChem BioAssay (NCATS).
Several values for one entry are separate records, joined by “and”; a condition that tells them apart may be missing. Equal values may be shown once. Records with an inconclusive call do not appear. Activity calls are given as the source filed them. Unless noted, calls follow the shape of the dose curve; as a rule, active = well fitted curve in the direction sought with a large enough effect; inconclusive = small, poorly fitted or top-dose-only effect, or another doubt; inactive = no such curve, though single readings can be large; an effect the other way counts as inactive or inconclusive.

Assays:
[1] = P-glycoprotein substrates identified in KB-8-5-11 adenocarcinoma cell line, qHTS therapeutic library screen (AID 1346987); also: nearly all actives have a fitted effect of over 65% in size; also: potency is read from the fitted curve at half-maximal effect; as to activity change, negative = cytotoxicity: % is scaled to controls: 0 for no effect and ±100 for the full control effect
Summary of the method: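 Luminescence from CellTiter-Glo, read 5 min after addition, quantified survival of KB-8-5-11 (P-gp-overexpressing) cells exposed to compounds for 72 h. AC50 was derived from concentration-response curves.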

[2] = P-glycoprotein substrates identified in KB-3-1 adenocarcinoma cell line, qHTS therapeutic library screen (AID 1346986); also: nearly all actives have a fitted effect of over 60% in size;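 also: potency is read from the fitted curve at half-maximal effect; potency is for cytotoxicity meaning loss of cell viability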; as to activity change, negative = cytotoxicity: % is scaled to controls: 0 for no effect and ±100 for the full control effect
Summary of the method: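 72 h cell-killing screen, 500 cells/well, CellTiter-Glo luminescence. Paired lines KB-3-1/KB-8-5-11; P-gp dependence checked by tariquidar co-treatment and HEK-293 MDR-19 versus empty-vector cells.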

[3] = Primary qHTS for inhibitors of nuclear receptor binding SET domain protein 2 (NSD2) in an RCH-ACV wild type WT cells (2C) (AID 1645877); also: nearly all actives have a fitted effect of over 70% in size; also: potency is read from the fitted curve at half-maximal effect; as to activity change, negative = cell killing: % is scaled to controls: 0 for no effect and ±100 for the full control effect
[4] = biological target: Glutathione peroxidase 1 (Homo sapiens) (UniProt P07203); assay: Primary qHTS Assay for Inhibitors of Recombinant Selenoprotein Glutathione Peroxidase 1 (GPX1) (AID 1845191); also: nearly all actives have a fitted effect of over 65% in size; also: potency is read from the fitted curve at half-maximal effect
Summary of the method: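 GPX1 10 nM, GR 100 nM, GSH 1 mM, NADPH 0.5 mM, CHP 0.5 mM (final). 30-min cpd preincubation, RT. Ex340/Em450 read t=0, t=15 min.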

[5] = Primary qHTS for inhibitors of nuclear receptor binding SET domain protein 2 (NSD2) in an isogenic RCH-ACV NSD2 p.E1099K mutant (9B) (AID 1645876); also: nearly all actives have a fitted effect of over 70% in size; also: potency is read from the fitted curve at half-maximal effect
[6] = biological target: Phospholipid hydroperoxide glutathione peroxidase GPX4 (Homo sapiens) (UniProt P36969); assay: Primary qHTS Assay for Inhibitors of Recombinant Selenoprotein Glutathione Peroxidase 4 (GPX4) (AID 1845192); conditions: outcome: dose series up to 50 µM unless noted; also: nearly all actives have a fitted effect of over 65% in size
Summary of the method: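 qHTS, GR-coupled: GPX4 200 nM + cpd 30 min RT → GSH 1 mM, NADPH 0.5 mM, GR 100 nM → CHP 0.5 mM start; fluor 340/450 at t0 and t15 min; no-enzyme wells as control.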

[7] = qHTS drug screen for cell cycle checkpoint inhibitors in PARPi-resistant BRCA-mutant ovarian cancer cell lines. (AID 1963452; calls by dose curve; also: potency is read from the fitted curve at half-maximal effect); conditions: PEO1/OlaR viability, CellTiter-Glo luminescence, 96 h; for Z-AUC: stronger effect = lower value
Summary of the method: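 PEO1, PEO4 and PEO1/OlaR ovarian cancer cells, 600 per well, exposed 96 h at 37C to a dilution series. Viability read by CellTiter-Glo luminescence, normalized to DMSO and empty wells; activity summarized as Z-AUC.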

[8] = Drug repurposing screens with cells derived from glioblastoma tumor samples (AID 1345199); conditions: GBM patient neurospheres viability, ATP luminescence, 48 h; also: nearly all actives have a fitted effect of over 40% in size; also: potency is read from the fitted curve at half-maximal effect
Summary of the method: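 Primary testing used CD133+ neurospheres from four GBM patients, seven concentrations, 48 h exposure and ATP-based viability; confirmation added three slower-growing patient lines.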

[9] = biological target: Calcium and integrin-binding protein 1 (Homo sapiens) (UniProt Q99828); assay: Primary qHTS for Identification of Calcium Integrin Binding Protein 1 (CIB1) Competitor (AID 1508620);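 also: GST tagged CIB1 binding a fluorescein labelled alphaIIb integrin peptide tracer; top concentration of the series differs between compounds; % is scaled to controls: 0 for no effect and ±100 for the full control effect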
Summary of the method: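 Fluorescence polarization competition: CIB1-GST (1 uM final) preincubated with compound 15 min at room temperature, then FITC-labeled alphaIIb peptide (100 nM final) added for another 15 min. Polarization read at Ex 480/Em 540.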

[10] = measured here: PEO1 parental Z-AUC
[11] = at 45.9 µM (top of the series), tumour line D
[12] = at 45.9 µM (top of the series), tumour line B
[13] = at 46.1 µM (top of the series), tumour line C

Sequence of Glutathione peroxidase 1 (Homo sapiens) (P07203 whole entry, looked up): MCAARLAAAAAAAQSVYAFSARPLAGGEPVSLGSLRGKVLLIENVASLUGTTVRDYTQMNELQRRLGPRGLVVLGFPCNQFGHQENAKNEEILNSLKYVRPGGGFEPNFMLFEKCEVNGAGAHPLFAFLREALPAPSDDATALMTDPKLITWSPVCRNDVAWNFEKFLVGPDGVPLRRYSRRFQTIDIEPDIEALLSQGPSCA
Sequence of Phospholipid hydroperoxide glutathione peroxidase GPX4 (Homo sapiens) (P36969 whole entry, looked up): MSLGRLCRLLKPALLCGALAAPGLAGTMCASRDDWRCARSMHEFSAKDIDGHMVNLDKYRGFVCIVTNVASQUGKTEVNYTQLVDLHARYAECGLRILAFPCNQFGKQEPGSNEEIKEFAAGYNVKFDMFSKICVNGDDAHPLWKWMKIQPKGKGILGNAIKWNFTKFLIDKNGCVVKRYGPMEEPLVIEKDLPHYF
Sequence of Calcium and integrin-binding protein 1 (Homo sapiens) (Q99828 whole entry, looked up): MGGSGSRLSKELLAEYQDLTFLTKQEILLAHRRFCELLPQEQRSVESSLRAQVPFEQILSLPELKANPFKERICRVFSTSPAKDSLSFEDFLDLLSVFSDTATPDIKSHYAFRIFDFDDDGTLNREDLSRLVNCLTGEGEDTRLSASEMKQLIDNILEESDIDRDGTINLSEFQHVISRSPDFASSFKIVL

Structure (SMILES): CC1(C)N=C(N)N=C(N)N1c1ccc(Cl)cc1
- Potency [1]: inactive

Structure (SMILES): O=C(O)c1ccc2c3c1cccc3c(=O)n1c3ccccc3nc21
- Potency [2]: inactive
- Potency [1]: inactive
- Potency [3]: inactive
- Potency [4]: inactive

Structure (SMILES): CN1CCN(Cc2ccc(Nc3ncc(Cl)c(Nc4ccccc4S(=O)(=O)N(C)C)n3)cc2)CC1
- Potency [2]: 0.0596 µM (active)
- Potency [1]: 0.0668 µM (active)
- Potency [5]: 0.0241 µM (active)
- Potency [3]: 15.2 nM (active)
- outcome [4]: inactive [at 9.52 µM]
- activity change, negative = inhibition [6]: -3.36% [at 9.73 µM] (inactive)
- Potency [7]: 79.6 nM (active)
- Z-AUC [7, 10]: -1.68
- Z-AUC ([7]; measured here: PEO4 Z-AUC): -1.52

Structure (SMILES): C/C1=C2N=C(/C=C3N=C(/C(C)=C4\[N-]C(C(CC(N)=O)C4(C)CCC(=O)NCC(C)OP(=O)([O-])OC4C(CO)OC(n5cnc6cc(C)c(C)cc65)C4O)C4(C)N=C1C(CCC(N)=O)C4(C)CC(N)=O)C(CCC(N)=O)C\3(C)C)C(CCC(N)=O)C/2(C)CC(N)=O.[CH3-].[Co+3] (centres undefined)
- activity, negative = cell killing [8, 11]: -36.9% (inactive)

Structure (SMILES): COc1c(Nc2ncc(Cl)c(N[C@H]3[C@H](C(N)=O)[C@@H]4C=C[C@@H]3C4)n2)ccc2c1CCC(N1CCOCC1)CC2 (some centres undefined)
- Potency [2]: 6.51 µM (active)
- Potency [1]: 4.11 µM (active)
- Potency [5]: 1.05 µM (active)
- Potency [3]: 3320 nM (active)

Structure (SMILES): CS(=O)(=O)CCNCc1nc(-c2ccc3ncnc(Nc4ccc(OCc5cccc(F)c5)c(Cl)c4)c3c2)cs1
- activity change, negative = cytotoxicity [2]: 4.91% [at 9.29 µM] (inactive)
- outcome [1]: inactive [at 9.29 µM]
- outcome [4]: inactive [at 9.52 µM]

Structure (SMILES): Cc1nc2c(O)cccc2c(=O)[nH]1
- Potency [2]: inactive
- Potency [1]: inactive
- Potency [5]: inactive
- Potency [3]: inactive

Structure (SMILES): N#C/C(=C(\N)Sc1ccc(N)cc1)c1ccccc1C(F)(F)F
- Potency [2]: inactive
- Potency [1]: inactive

Structure (SMILES): C=CC(=O)c1ccc2ccccc2c1
- Potency [2]: inactive
- Potency [1]: inactive
- Potency [3]: inactive
- Potency [4]: inactive

Structure (SMILES): COc1cc([C@@H]2c3cc4c(cc3C(O[C@@H]3O[C@@H]5CO[C@@H](C)O[C@H]5[C@H](O)[C@H]3O)C3COC(=O)[C@@H]32)OCO4)cc(OC)c1OP(=O)(O)O (some centres undefined)
- Potency [1]: 18.4 µM (active)
- activity, negative = cell killing [8, 12]: -18.7% (inactive)
- activity, negative = cell killing [8, 11]: -17% (inactive)
- activity, negative = cell killing [8, 13]: -13.7% (inactive)
- Potency ([8]; tumour line A): 15.8 µM (active)

Structure (SMILES): O=C1NC(=O)/C(=C/c2ccc3nccc(-c4ccncc4)c3c2)S1
- Potency [2]: 1.64 µM (active)
- Potency [1]: 3.66 µM (active)
- Potency [5]: 920 nM (active) and 332 nM (active)
- Potency [3]: 920 nM (active) and 525 nM (active)
- Potency [4]: inactive
- Potency [6]: inactive
- Potency [7]: 1950 nM (active)
- Z-AUC [7, 10]: -1.47
- Z-AUC ([7]; measured here: PEO4 Z-AUC): -1.84

Structure (SMILES): CN1CCN(CCC=C2c3ccccc3Sc3ccc(S(=O)(=O)N(C)C)cc32)CC1
- Potency [4]: inactive
- activity, negative = cell killing [8, 13]: 4.82% (inactive)
- Potency ([8]; tumour line A): 7.08 µM (active)
- Potency ([8]; tumour line B): 35.5 µM (active)

Structure (SMILES): COC(=O)[C@]12CCC(C)(C)C[C@@H]1[C@@H]1C(=O)C=C3[C@]4(C)C=C(C#N)C(=O)C(C)(C)[C@@H]4CC[C@@]3(C)[C@]1(C)CC2
- Potency [2]: 1.46 µM (active)

Structure (SMILES): CCN(CC)C(=O)c1cc(S(=O)(=O)Cc2ccccc2)c(N2CCC(c3ccccc3)CC2)cc1N(CC)CCN(C)C
- Potency [1]: 16.4 µM (active)
- outcome [9]: inactive

Structure (SMILES): CCCCCCCCCCCCC/C=C/[C@@H](O)[C@H](CO)N(C)C
- activity change, negative = cytotoxicity [2]: -2.89% [at 5.11 µM] (inactive)
- outcome [1]: inactive [at 5.11 µM]
- activity change, negative = viability loss [5]: -1.18% [at 4.96 µM] (inactive)
- activity change, negative = cell killing [3]: 4.48% [at 4.96 µM] (inactive)
- Potency [4]: inactive

Structure (SMILES): CCCCCCCCCCCCCCCCSCC(COC)COP(=O)([O-])OCC[N+](C)(C)C (centres undefined)
- Potency [1]: inactive
- activity, negative = cell killing [8, 11]: -10.7% (inactive)
- activity, negative = cell killing [8, 13]: 5.78% (inactive)
- Potency ([8]; tumour line A): 22.4 µM (active)

Structure (SMILES): CCc1c(C(=O)NNC(=O)[C@@H](O)c2cc(F)cc(F)c2)ccc(O)c1C
- Potency [2]: inactive
- Potency [1]: inactive
- Potency [5]: inactive
- Potency [3]: inactive
- Potency [4]: inactive
- Potency [6]: inactive
- Z-AUC [7]: 1.17 (inactive)
- Z-AUC [7, 10]: 0.688
- Z-AUC ([7]; measured here: PEO4 Z-AUC): 1.04

Structure (SMILES): O=C(NCCc1c[nH]c2ccc(O)cc12)c1ccc2ccccc2c1O
- Potency [2]: 8.2 µM (active)

Structure (SMILES): CCCCCCCC[N+](C)(C)CCCCCCCC
- Potency [1]: inactive

Structure (SMILES): CN(C)Cc1cccc(N=C(c2ccccc2)c2c(O)[nH]c3cc(C(N)=O)ccc23)c1
- Potency [2]: inactive
- Potency [1]: inactive
- Potency [5]: 16.4 µM (active)
- Potency [3]: inactive
- Potency [4]: inactive
- Potency [6]: inactive
- Z-AUC [7]: 0.325 (inactive)
- Z-AUC [7, 10]: 0.627
- Z-AUC ([7]; measured here: PEO4 Z-AUC): -0.143

Structure (SMILES): CCOC(=O)CN[C@@H](C(=O)N1CC[C@H]1C(=O)NCc1ccc(/C(N)=N/O)cc1)C1CCCCC1
- Potency [4]: inactive
- Potency [6]: inactive
- activity, negative = cell killing [8, 12]: -9.76% (inactive)
- activity, negative = cell killing [8, 11]: -14.5% (inactive)
- activity, negative = cell killing ([8]; at 46 µM (top of the series), tumour line A): -18.3% (inactive)
- activity, negative = cell killing [8, 13]: -15.2% (inactive)

Structure (SMILES): C#Cc1cccc(Nc2ncnc3cc(OC)c(OC)cc23)c1
- Potency [2]: 5.17 µM (active)
- Potency [1]: 9.2 µM (active)
- Potency [5]: 14.6 µM (active)
- Potency [3]: 20600 nM (active)

Structure (SMILES): COc1cc(F)ccc1-c1ncnc(Nc2cccc(CS(C)(=N)=O)c2)n1 (centres undefined)
- Potency [2]: 1.46 µM (active)
- Potency [1]: 5.17 µM (active)
- Potency [5]: 0.525 µM (active)
- Potency [3]: 372 nM (active)
- Potency [4]: inactive
- Potency [6]: inactive
- Z-AUC [7]: -0.906 (inactive)
- Z-AUC [7, 10]: -1.2
- Z-AUC ([7]; measured here: PEO4 Z-AUC): -0.831

Structure (SMILES): Cc1ccc(Cl)cc1NC(=O)c1nc[nH]c1C(=O)Nc1nc2ccccc2[nH]1
- Potency [2]: inactive
- Potency [1]: inactive
- Potency [5]: inactive
- Potency [3]: inactive

Structure (SMILES): CC(=O)Nc1ccc(C(=O)NC(C)(C)C)cc1
- Potency [2]: inactive
- Potency [1]: inactive
- Potency [5]: inactive
- Potency [3]: inactive
- Potency [4]: inactive
- Z-AUC [7]: 1.04 (inactive)
- Z-AUC [7, 10]: 0.805
- Z-AUC ([7]; measured here: PEO4 Z-AUC): 0.364

Structure (SMILES): Cc1cn(C2OC(CO)C(O)C2F)c(=O)[nH]c1=O (centres undefined)
- Potency [2]: inactive
- Potency [1]: inactive
- Potency [5]: inactive
- Potency [3]: inactive

Structure (SMILES): S=c1ssc2c1CCC2
- Potency [2]: inactive
- Potency [1]: inactive
- Potency [5]: inactive
- Potency [3]: inactive
- Potency [4]: 14.3 µM (active)

Structure (SMILES): C[C@@H]1N=C(N)NC(N(C)C)=N1
- Potency [2]: inactive
- Potency [1]: inactive
- Potency [5]: inactive
- Potency [3]: inactive
- Potency [4]: inactive
- Potency [6]: inactive
- Z-AUC [7]: 1.33 (inactive)
- Z-AUC [7, 10]: 1.06
- Z-AUC ([7]; measured here: PEO4 Z-AUC): 1.03

Structure (SMILES): COc1ccc2nc3ccc(OC)cc3c(SCCCN)c2c1
- Potency [2]: inactive
- Potency [1]: inactive
- Potency [5]: inactive
- Potency [3]: inactive

Structure (SMILES): C[C@@]1(F)[C@H](O)[C@@H](CO)O[C@H]1n1ccc(N)nc1=O
- Potency [2]: inactive
- Potency [1]: inactive
- Potency [5]: inactive
- Potency [3]: inactive
